Test results: PubChem BioAssay (NCATS)
Records with an inconclusive call do not appear. Where a call stands in place of a potency, no number is given. The source made the active and inactive calls. Calls follow the shape of the dose curve; as a rule, active = well fitted curve in the direction sought with a large enough effect; inconclusive = small, poorly fitted or top-dose-only effect, or another doubt; inactive = no such curve, though single readings can be large; an effect the other way counts as inactive or inconclusive.

Key:
[1] = qHTS of pediatric cancer cell lines to identify multiple opportunities for drug repurposing: Primary screen for A673 cells (AID 1347092); also: nearly all actives have a fitted effect of over 45% in size; also: potency is read from the fitted curve at half-maximal effect
How it was run: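 Titration-based qHTS on A673 cells: MIPE compounds spanned 11 points (0.78 nM to 46 µM final), NPC compounds 8 points (0.59 nM to 46 µM final). Viability after 48 h was measured by ATP luminescence.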

[2] = qHTS of pediatric cancer cell lines to identify multiple opportunities for drug repurposing: Primary screen for SK-N-MC cells (AID 1347093); also: potency is read from the fitted curve at half-maximal effect
How it was run: (§1)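 Metabolically active cells were quantified by ATP-dependent luminescence (CellTiter-Glo, 15 min at room temperature) following 48 h treatment. Cells had been plated at 500-1,000 per well and settled for 5 h beforehand.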

[3] = qHTS of pediatric cancer cell lines to identify multiple opportunities for drug repurposing: Primary screen for BT-37 cells (AID 1347094); also: potency is read from the fitted curve at half-maximal effect
How it was run: (§2)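 Cells plated at 500-1,000/well in growth medium, compounds added after 5 h. MIPE tested at 11 points (from 0.78 nM), NPC at 8 points (from 0.59 nM). CellTiter-Glo luminescence after 48 h; concentration-response curves from primary screen.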

[4] = qHTS of pediatric cancer cell lines to identify multiple opportunities for drug repurposing: Primary screen for NB-EBc1 cells (AID 1347095); also: potency is read from the fitted curve at half-maximal effect
How it was run: as §2

[5] = qHTS of pediatric cancer cell lines to identify multiple opportunities for drug repurposing: Primary screen for U-2 OS cells (AID 1347096); also: nearly all actives have a fitted effect of over 50% in size
How it was run: (§3)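 Cells (500-1,000/well) in growth media were settled 5 h at 37 degrees C, then given compounds for 48 h. Viability was read as CellTiter-Glo luminescence. Primary runs used MIPE at 11 points (0.78 nM-46 µM) and NPC at 8 points (0.59 nM-46 µM); follow-ups used 11 points.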

[6] = qHTS of pediatric cancer cell lines to identify multiple opportunities for drug repurposing: Primary screen for Saos-2 cells (AID 1347097); also: nearly all actives have a fitted effect of over 40% in size; also: potency is read from the fitted curve at half-maximal effect
How it was run: as §2

[7] = qHTS of pediatric cancer cell lines to identify multiple opportunities for drug repurposing: Primary screen for NB1643 cells (AID 1347099); also: nearly all actives have a fitted effect of over 50% in size; also: potency is read from the fitted curve at half-maximal effect
How it was run: as §2

[8] = qHTS of pediatric cancer cell lines to identify multiple opportunities for drug repurposing: Primary screen for LAN-5 cells (AID 1347100); also: potency is read from the fitted curve at half-maximal effect
How it was run: as §3

[9] = qHTS of pediatric cancer cell lines to identify multiple opportunities for drug repurposing: Primary screen for Rh18 cells (AID 1347102); also: nearly all actives have a fitted effect of over 65% in size; also: potency is read from the fitted curve at half-maximal effect
How it was run: as §3

[10] = qHTS of pediatric cancer cell lines to identify multiple opportunities for drug repurposing: Primary screen for OHS-50 cells (AID 1347103); also: nearly all actives have a fitted effect of over 40% in size; also: potency is read from the fitted curve at half-maximal effect
How it was run: (§4)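 Cells (500-1,000/well) rested 5 h, then received compounds for 48 h; metabolically active cells were measured by CellTiter-Glo luminescence. Final concentrations spanned up to 46 µM (MIPE, 11-point) or 0.59 nM-46 µM (NPC, 8-point) in primary screens, 11-point in follow-ups.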

[11] = qHTS of pediatric cancer cell lines to identify multiple opportunities for drug repurposing: Primary screen for RD cells (AID 1347104); also: nearly all actives have a fitted effect of over 55% in size; also: potency is read from the fitted curve at half-maximal effect
How it was run: as §2

[12] = qHTS of pediatric cancer cell lines to identify multiple opportunities for drug repurposing: Primary screen for MG 63 (6-TG R) cells (AID 1347105); also: nearly all actives have a fitted effect of over 50% in size; also: potency is read from the fitted curve at half-maximal effect
How it was run: as §2

[13] = qHTS of pediatric cancer cell lines to identify multiple opportunities for drug repurposing: Primary screen for control Hh wild type fibroblast cells (AID 1347106);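 also: series mostly up to about 46 µM; a drop in luminescence marks cytotoxicity and a rise apparent proliferation; nearly all actives have a fitted effect of over 55% in size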
How it was run: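 Viability after 48 h compound treatment at 37C, 500-1,000 cells/well, read as ATP luminescence with CellTiter-Glo. Primary screens used 11-point (MIPE, 0.78 nM-46 µM) or 8-point (NPC, 0.59 nM-46 µM) final concentrations; follow-up screens used 11-point dilutions.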

[14] = qHTS of pediatric cancer cell lines to identify multiple opportunities for drug repurposing: Primary screen for Rh30 cells (AID 1347107); also: series mostly up to about 46 µM; nearly all actives have a fitted effect of over 75% in size
How it was run: as §3

[15] = qHTS of pediatric cancer cell lines to identify multiple opportunities for drug repurposing: Primary screen for Rh41 cells (AID 1347108); also: nearly all actives have a fitted effect of over 70% in size; also: potency is read from the fitted curve at half-maximal effect
How it was run: as §2

[16] = qHTS of pediatric cancer cell lines to identify multiple opportunities for drug repurposing: Primary screen for SK-N-SH cells (AID 1347098);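 also: DMSO served as neutral control and bortezomib at 2.3 µM as positive control; nearly all actives have a fitted effect of over 65% in size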
How it was run: as §4

[17] = qHTS of pediatric cancer cell lines to identify multiple opportunities for drug repurposing: Primary screen for BT-12 cells (AID 1347101); also: nearly all actives have a fitted effect of over 25% in size; also: potency is read from the fitted curve at half-maximal effect
How it was run: as §4

[18] = qHTS of pediatric cancer cell lines to identify multiple opportunities for drug repurposing: Confirmatory screen for NB1643 cells (AID 1347109); also: nearly all actives have a fitted effect of over 45% in size; also: potency is read from the fitted curve at half-maximal effect
How it was run: as §3

[19] = qHTS of pediatric cancer cell lines to identify multiple opportunities for drug repurposing: Confirmatory screen for A673 cells (AID 1347110);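 also: cells exposed to compound for 48 h before the viability read; nearly all actives have a fitted effect of over 65% in size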; also: potency is read from the fitted curve at half-maximal effect
How it was run: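 Forty-eight-hour viability assay. Follow-up compounds ran at 11-point dilutions; positive control bortezomib at 2.3 uM final, neutral control DMSO.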

[20] = qHTS of pediatric cancer cell lines to identify multiple opportunities for drug repurposing: Confirmatory screen for SK-N-MC cells (AID 1347111);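 also: potency is read from the fitted curve at half-maximal effect; cells exposed to compound for 48 h before the readout; nearly all actives have a fitted effect of over 70% in size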
How it was run: as §1

Row | SMILES | Potency [1] | Potency [2] | Potency [3] | Potency [4] | Potency [5] | Potency [6] | Potency [7] | Potency [8] | Potency [9] | Potency [10] | Potency [11] | Potency [12] | Potency [13] | Potency [14] | Potency [15] | Potency [16] | Potency [17] | Potency [18] | Potency [19] | Potency [20]
1 | O=C(O)c1ccccc1C(=O)Nc1ccc(-c2ccccc2)cc1 | inactive | inactive | inactive | inactive | inactive | inactive | inactive | inactive | inactive | inactive | inactive | inactive | inactive | inactive | inactive |  |  |  |  | 
2 | C[N+](C)(C)CCCCCC[N+](C)(C)C | inactive | inactive | inactive | inactive | inactive |  | inactive |  | inactive | inactive | inactive | inactive | inactive | inactive | inactive | inactive |  |  |  | 
3 | O=c1[nH]cnc2c1ncn2[C@H]1CC[C@@H](CO)O1 | 29.6 µM (active) | 9.35 µM (active) | inactive | inactive | inactive | inactive |  | inactive |  | inactive | inactive | inactive | inactive | inactive | inactive |  | inactive | inactive | inactive | 
4 | NC[C@@H]1O[C@@H](O[C@H]2[C@@H](O)[C@H](O[C@@H]3[C@@H](O)[C@@H](N)C[C@H](N)[C@H]3O[C@H]3O[C@H](CN)[C@@H](O)[C@@H](O)[C@H]3N)O[C@H]2CO)[C@H](N)[C@@H](O)[C@@H]1O | inactive | inactive | inactive | inactive | inactive |  | inactive | inactive | inactive | inactive | inactive | inactive | inactive | inactive | inactive | inactive | inactive |  |  | 
5 | CC(C)(C)OC(=O)N[C@H]1CCCCCC=C[C@@H]2C[C@@]2(C(=O)NS(=O)(=O)C2CC2)NC(=O)[C@@H]2C[C@@H](OC(=O)N3Cc4cccc(F)c4C3)CN2C1=O | inactive | 29.6 µM (active) | inactive | inactive | inactive |  | inactive | inactive | inactive | inactive | inactive | inactive | inactive | inactive |  | inactive | inactive |  |  | 
6 | CC[C@@]1(O)C[C@H](O[C@H]2C[C@H](N(C)C)[C@H](O[C@H]3C[C@H](O)[C@H](O[C@H]4CCC(=O)[C@H](C)O4)[C@H](C)O3)[C@H](C)O2)c2c(cc3c(c2O)C(=O)c2c(O)cccc2C3=O)[C@@H]1C(=O)OC | 4.69 µM (active) | 18.7 µM (active) | 0.385 µM (active) | 0.526 µM (active) | inactive | 16.6 µM (active) |  | 2.35 µM (active) | inactive | inactive | inactive | inactive | inactive | inactive |  |  |  |  |  | 
7 | C[C@H]1[C@H](NC(=O)C(=NOC(C)(C)C(=O)O)c2csc(N)n2)C(=O)N1S(=O)(=O)O | inactive | inactive | inactive | inactive | inactive |  | inactive |  |  | inactive | inactive | inactive | inactive | inactive | inactive | inactive | inactive |  |  | 
8 | NC1CCC(Nc2nc(Nc3ccc(C(=O)N4CCCCC4)cc3)c3ncn(-c4cccc(F)c4)c3n2)CC1 (stereo unspecified) | inactive | inactive | inactive | inactive | inactive |  | inactive | inactive |  | inactive | inactive | inactive | inactive | inactive | inactive |  | inactive |  |  | 
9 | Cc1ccccc1C(C(=O)NC1CCCCC1)N(C(=O)Cn1ccnc1C)c1cccc(F)c1 (stereo unspecified) | inactive | 23.5 µM (active) | inactive |  | inactive |  | inactive | inactive | inactive |  |  | inactive | inactive | inactive |  | inactive |  |  |  | 
10 | COC1CCC(N(C(=O)C2CCC(C)CC2)c2cc(C3=CCCCC3)sc2C(=O)O)CC1 (stereo unspecified) | inactive | 23.5 µM (active) | inactive |  | inactive | inactive | 23.5 µM (active) | inactive |  | inactive |  |  | inactive | inactive | inactive | inactive | inactive |  |  | 
11 | Cc1[nH]c(C=C2C(=O)Nc3ccc(S(=O)(=O)Cc4c(Cl)cccc4Cl)cc32)c(C)c1C(=O)N1CCC[C@H]1CN1CCCC1 | 23.5 µM (active) | 18.7 µM (active) | 27.3 µM (active) | inactive |  | 18.7 µM (active) |  |  | 14.8 µM (active) | 30.6 µM (active) | 18.7 µM (active) |  | inactive |  | 18.7 µM (active) |  |  | 11.7 µM (active) | 13.1 µM (active) | 9.27 µM (active)
12 | O=C(O)c1ccc(-c2cc3cccnc3c(-c3ccc4nonc4c3)n2)cc1 | 18.7 µM (active) | 3.32 µM (active) | 24.3 µM (active) |  | inactive |  |  |  |  | 27.3 µM (active) | 26.4 µM (active) |  | inactive | inactive |  |  | 27.3 µM (active) |  | 0.928 µM (active) | 2.33 µM (active)
13 | C[C@H](NC(=O)C(=O)Nc1ccccc1C(C)(C)C)C(=O)N[C@@H](CC(=O)O)C(=O)COc1c(F)c(F)cc(F)c1F | 23.5 µM (active) | 5.9 µM (active) | inactive | inactive |  | 18.7 µM (active) | 9.35 µM (active) |  |  | inactive |  | 14.8 µM (active) | inactive | inactive |  | inactive |  |  |  | 
